Data as given in ChEMBL document CHEMBL1961873, “Compounds: GSK PKIS; Assays: Nanosyn kinase panel” (2012).

Legend:
[1] = system: Tyrosine-protein kinase ABL1 (Homo sapiens), P00519 [T315I]; settings: at 1 µM
[2] = system: Tyrosine-protein kinase ABL1 (Homo sapiens), P00519 [Y253F]; settings: at 0.1 µM
[3] = system: Tyrosine-protein kinase ABL1 (Homo sapiens), P00519 [Y253F]; settings: at 1 µM
[4] = target: Tyrosine-protein kinase ABL1 (Homo sapiens) (UniProt P00519); settings: at 0.1 µM
[5] = target: Tyrosine-protein kinase ABL1 (Homo sapiens) (UniProt P00519); settings: at 1 µM
[6] = target: ALK tyrosine kinase receptor (Homo sapiens) (UniProt Q9UM73); settings: at 0.1 µM
[7] = target: ALK tyrosine kinase receptor (Homo sapiens) (UniProt Q9UM73); settings: at 1 µM
[8] = target: Tyrosine-protein kinase ABL2 (Homo sapiens) (UniProt P42684); settings: at 0.1 µM
[9] = target: Tyrosine-protein kinase ABL2 (Homo sapiens) (UniProt P42684); settings: at 1 µM
[10] = target: Tyrosine-protein kinase receptor UFO (Homo sapiens) (UniProt P30530); settings: at 0.1 µM;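 note: values are mean percent inhibition of AXL from the GSK PKIS screen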
Sequence of Tyrosine-protein kinase receptor UFO (Homo sapiens) (P30530 whole entry): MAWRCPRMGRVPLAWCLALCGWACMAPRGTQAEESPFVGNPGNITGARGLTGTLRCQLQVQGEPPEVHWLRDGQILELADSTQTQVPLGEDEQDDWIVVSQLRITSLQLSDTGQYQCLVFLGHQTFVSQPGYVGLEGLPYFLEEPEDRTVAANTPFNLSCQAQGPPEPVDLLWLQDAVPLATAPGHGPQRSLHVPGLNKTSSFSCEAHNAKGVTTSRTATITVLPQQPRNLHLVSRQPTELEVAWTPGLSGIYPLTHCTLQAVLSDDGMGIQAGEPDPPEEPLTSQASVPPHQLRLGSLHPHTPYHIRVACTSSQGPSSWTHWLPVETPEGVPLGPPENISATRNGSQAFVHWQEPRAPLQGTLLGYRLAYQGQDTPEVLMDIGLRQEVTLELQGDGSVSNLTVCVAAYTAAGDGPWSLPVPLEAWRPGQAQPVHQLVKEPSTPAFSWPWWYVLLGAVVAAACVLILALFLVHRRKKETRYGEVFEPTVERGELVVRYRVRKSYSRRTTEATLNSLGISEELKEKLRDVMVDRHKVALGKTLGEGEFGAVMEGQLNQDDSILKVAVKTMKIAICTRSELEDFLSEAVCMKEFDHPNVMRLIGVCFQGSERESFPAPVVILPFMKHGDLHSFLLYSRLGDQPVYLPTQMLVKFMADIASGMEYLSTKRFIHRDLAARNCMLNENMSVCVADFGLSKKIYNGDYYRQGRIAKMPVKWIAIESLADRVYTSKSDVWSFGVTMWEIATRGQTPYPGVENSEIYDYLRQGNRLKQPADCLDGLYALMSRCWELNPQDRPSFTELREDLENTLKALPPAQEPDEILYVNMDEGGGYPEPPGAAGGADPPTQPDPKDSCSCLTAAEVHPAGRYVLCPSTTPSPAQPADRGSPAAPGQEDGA

Sequence of Tyrosine-protein kinase ABL2 (Homo sapiens) (P42684 whole entry): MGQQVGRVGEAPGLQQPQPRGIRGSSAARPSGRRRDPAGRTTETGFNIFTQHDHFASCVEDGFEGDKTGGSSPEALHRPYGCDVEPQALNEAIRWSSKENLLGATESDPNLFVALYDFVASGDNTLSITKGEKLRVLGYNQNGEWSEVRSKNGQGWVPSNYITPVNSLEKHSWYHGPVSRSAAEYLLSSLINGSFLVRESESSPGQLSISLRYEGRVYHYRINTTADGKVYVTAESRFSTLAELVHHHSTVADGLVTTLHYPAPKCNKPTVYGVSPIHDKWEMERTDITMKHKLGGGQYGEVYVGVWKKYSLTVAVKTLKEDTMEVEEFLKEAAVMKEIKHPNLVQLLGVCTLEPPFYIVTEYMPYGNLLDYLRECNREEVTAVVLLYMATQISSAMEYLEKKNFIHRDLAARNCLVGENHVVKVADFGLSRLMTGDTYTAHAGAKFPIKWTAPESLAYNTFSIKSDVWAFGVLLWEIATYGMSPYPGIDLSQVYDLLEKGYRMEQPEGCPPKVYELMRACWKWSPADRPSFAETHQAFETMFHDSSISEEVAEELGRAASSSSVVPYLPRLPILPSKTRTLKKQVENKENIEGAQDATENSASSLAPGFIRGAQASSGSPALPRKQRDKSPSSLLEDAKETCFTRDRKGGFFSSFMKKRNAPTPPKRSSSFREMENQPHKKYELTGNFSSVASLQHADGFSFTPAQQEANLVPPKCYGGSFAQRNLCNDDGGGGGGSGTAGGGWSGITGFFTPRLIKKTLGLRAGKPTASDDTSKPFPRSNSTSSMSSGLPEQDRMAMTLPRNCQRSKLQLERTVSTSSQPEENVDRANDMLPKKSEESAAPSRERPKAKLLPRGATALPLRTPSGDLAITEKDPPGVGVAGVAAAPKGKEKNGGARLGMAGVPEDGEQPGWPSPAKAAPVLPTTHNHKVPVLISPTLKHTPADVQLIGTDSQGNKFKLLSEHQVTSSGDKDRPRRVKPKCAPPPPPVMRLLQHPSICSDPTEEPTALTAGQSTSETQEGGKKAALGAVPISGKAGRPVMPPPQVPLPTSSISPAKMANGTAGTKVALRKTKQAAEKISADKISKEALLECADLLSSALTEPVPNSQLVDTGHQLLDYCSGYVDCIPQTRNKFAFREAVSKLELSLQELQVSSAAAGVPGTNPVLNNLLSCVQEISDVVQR
Sequence of ALK tyrosine kinase receptor (Homo sapiens) (Q9UM73 19-1620 limits assumed): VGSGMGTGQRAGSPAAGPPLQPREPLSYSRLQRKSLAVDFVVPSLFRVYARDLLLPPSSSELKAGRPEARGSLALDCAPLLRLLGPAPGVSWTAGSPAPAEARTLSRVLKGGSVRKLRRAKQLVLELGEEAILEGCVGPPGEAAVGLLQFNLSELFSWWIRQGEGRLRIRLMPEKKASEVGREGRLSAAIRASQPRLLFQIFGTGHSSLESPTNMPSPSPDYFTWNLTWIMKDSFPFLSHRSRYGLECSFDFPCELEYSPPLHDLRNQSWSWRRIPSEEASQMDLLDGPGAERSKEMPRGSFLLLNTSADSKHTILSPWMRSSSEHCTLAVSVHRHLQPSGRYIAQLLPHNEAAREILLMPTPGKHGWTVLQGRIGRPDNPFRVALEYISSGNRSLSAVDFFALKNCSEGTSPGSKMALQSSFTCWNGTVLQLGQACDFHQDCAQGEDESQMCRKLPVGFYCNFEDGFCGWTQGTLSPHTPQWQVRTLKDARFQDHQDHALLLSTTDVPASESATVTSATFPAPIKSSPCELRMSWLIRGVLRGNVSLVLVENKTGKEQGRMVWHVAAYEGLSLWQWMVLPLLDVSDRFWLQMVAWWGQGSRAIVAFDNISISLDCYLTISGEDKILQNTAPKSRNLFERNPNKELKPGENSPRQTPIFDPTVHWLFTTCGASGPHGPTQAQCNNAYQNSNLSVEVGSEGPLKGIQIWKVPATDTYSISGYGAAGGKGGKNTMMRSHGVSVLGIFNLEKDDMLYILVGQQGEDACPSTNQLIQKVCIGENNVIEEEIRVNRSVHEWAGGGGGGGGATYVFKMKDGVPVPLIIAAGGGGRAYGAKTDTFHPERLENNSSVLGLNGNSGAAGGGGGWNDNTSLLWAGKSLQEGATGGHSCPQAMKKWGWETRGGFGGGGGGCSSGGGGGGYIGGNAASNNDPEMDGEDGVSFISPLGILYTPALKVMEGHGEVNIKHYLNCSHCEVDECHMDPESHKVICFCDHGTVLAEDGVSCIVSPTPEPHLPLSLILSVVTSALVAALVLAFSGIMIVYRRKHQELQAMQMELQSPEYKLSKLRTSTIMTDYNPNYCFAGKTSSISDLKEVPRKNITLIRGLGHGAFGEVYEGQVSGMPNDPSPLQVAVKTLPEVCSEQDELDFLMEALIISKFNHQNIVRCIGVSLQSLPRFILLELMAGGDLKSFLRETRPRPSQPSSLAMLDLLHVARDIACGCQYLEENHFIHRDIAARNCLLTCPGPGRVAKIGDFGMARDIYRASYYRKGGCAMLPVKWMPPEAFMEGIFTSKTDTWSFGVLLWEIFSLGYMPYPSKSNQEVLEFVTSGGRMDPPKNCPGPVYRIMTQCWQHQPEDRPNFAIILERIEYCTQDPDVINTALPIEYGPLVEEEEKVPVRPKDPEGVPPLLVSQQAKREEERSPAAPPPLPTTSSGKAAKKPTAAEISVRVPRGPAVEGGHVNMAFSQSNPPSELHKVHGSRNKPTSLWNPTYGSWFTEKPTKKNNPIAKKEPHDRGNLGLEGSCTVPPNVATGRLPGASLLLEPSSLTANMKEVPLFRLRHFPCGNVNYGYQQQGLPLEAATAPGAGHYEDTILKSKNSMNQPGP

| SMILES | inhibition [1] [%] | inhibition [2] [%] | inhibition [3] [%] | inhibition [4] [%] | inhibition [5] [%] | inhibition [6] [%] | inhibition [7] [%] | inhibition [8] [%] | inhibition [9] [%] | inhibition [10] [%] |
| --- | --- | --- | --- | --- | --- | --- | --- | --- | --- | --- |
| CCn1c(-c2nonc2N)nc2ccncc21 | -0.3 | -0.36 | 1.17 | 1.53 | 3.89 | 1.59 | 1.87 | 2.85 | -1.97 | -1.17 |
| Fc1cccc(COc2ccc(Nc3ncnc4sc(-c5cccs5)cc34)cc2Cl)c1 | 0.93 | 1.7 | 3.31 | 1.23 | 6.44 | 0.25 | 0.57 | 1.27 | 5.37 | -4.04 |
| N#Cc1c(NC(=O)c2cccc3ccccc23)sc2c1CCCC2 | 3.27 | 5.89 | 5.73 | 2.91 | 9.14 | 2.92 | 2.25 | 3.88 | 9.55 | -4.77 |
| O=C1NC(=O)C(c2ccccc2Cl)=C1Nc1cccc(O)c1 | 6.08 | 3.51 | 3.33 | 4.23 | 9.09 | 2.43 | 4.74 | 4.43 | 1.33 | -5.88 |
| COc1ccc(-c2nn3ncccc3c2-c2ccnc(Nc3ccc(Cl)c(C(F)(F)F)c3)n2)cc1 | 4.57 | 2.03 | 6.35 | 2.26 | 10.3 | 1.83 | 2.05 | 2.64 | 9.44 | -2.69 |
| COc1cc2ncn(-c3cc(O[C@@H](C)c4ccccc4Cl)c(C(N)=O)s3)c2cc1OC | 13.5 | 6.04 | 25.9 | 7.09 | 28.4 | 3.25 | 6.34 | 3.24 | 11.4 | -8.48 |
| CCn1c(-c2nonc2N)nc2cncc(C(=O)N3CC[C@H](N)C3)c21 | 3.27 | 2.94 | 3.51 | 4.28 | 4.33 | 3.95 | 3.52 | 5.33 | 7.29 | -5.66 |
| [O-][S+]1CCN(Cc2ccc(-c3ccc4ncnc(Nc5ccc(OCc6ccccc6)c(F)c5)c4c3)o2)CC1 | -1.37 | 2.33 | -0.81 | 1.83 | 5.78 | 1.75 | 4.79 | 3.02 | 3.87 | -4.98 |
| CN1CCC(C(=O)Nc2n[nH]c3nnc(-c4ccccc4)cc23)CC1 | 5.74 | 1.97 | 5.41 | 2.03 | 4.42 | 2.9 | 6.61 | 0.96 | 2.58 | -5.95 |
| COC(=O)Nc1nc2cc(Oc3ccc(NC(=O)Nc4cccc(C(=O)O)c4)cc3)ccc2[nH]1 | 15.4 | 5.1 | 7.71 | -2.66 | 6.45 | -3.78 | -1.37 | -0.6 | 3.96 | -0.47 |
| COc1cccc(-n2ncc3c(N/N=C/c4cccc(F)c4)ncnc32)c1 | 51.8 | 57.7 | 89.2 | 12 | 69.3 | -1.54 | -1.21 | 3.52 | 52.4 | -2.89 |
| CCN1CCC(CC(=O)Nc2n[nH]c3nc(-c4cccs4)c(Br)cc23)CC1 | 22.7 | -0.82 | 5.45 | 2.56 | 7.83 | -2.08 | -1.3 | -0.08 | 2.5 | 1.67 |
| CC1=C(C(=O)Nc2ccc3[nH]ncc3c2)C(c2ccc(Cl)c(Cl)c2)CC(=O)N1 (stereo not given) | 2.96 | 2.96 | 0.52 | 2.43 | 7.38 | 0.6 | 3.88 | 2.19 | 3.97 | -2.18 |
| Cc1ccc(NC(=O)c2ccnc(N3CCCC3)c2)cc1-c1ccc(C(=O)NCC2CC2)cc1 | 2.61 | 2.64 | 3.85 | -0.85 | 4.81 | 0.36 | 5.33 | -0.85 | 7.46 | -7.11 |
| Nc1nc(-c2ccc3c(c2)C(=Cc2cc(Br)c(O)c(Br)c2)C(=O)N3)cs1 | 1.95 | -2.03 | 7.8 | 0.56 | 12.7 | -1.31 | 1.3 | 0.45 | 9.86 | 0.81 |
| CCn1c(-c2nonc2N)nc2c(C#CC(C)(C)O)nc(CN3CCCC3)cc21 | 0.96 | 0.59 | -0.16 | 0.66 | 3.27 | -0.84 | 0.01 | 2.08 | 5.65 | 1.88 |
| CS(=O)(=O)CCNCc1nc(-c2ccc3ncnc(Nc4ccc(F)c(Cl)c4)c3c2)cs1 | 6.43 | 1.82 | 18.3 | 3.89 | 18.2 | 0.89 | 3.6 | 4.58 | 9.66 | 0.38 |

| SMILES | inhibition [1] [%] | inhibition [2] [%] | inhibition [3] [%] | inhibition [4] [%] | inhibition [5] [%] | inhibition [6] [%] | inhibition [7] [%] | inhibition [8] [%] | inhibition [9] [%] | inhibition [10] [%] |
| --- | --- | --- | --- | --- | --- | --- | --- | --- | --- | --- |
| O=C1NC(=O)C(c2ccc(Cl)cc2)=C1Nc1ccc(Cl)c(C(=O)O)c1 | 3 | 2.01 | 0.85 | -0.85 | 7.52 | -2.28 | -1.12 | -0.74 | 7.37 | 2.69 |
| CC(=O)Nc1cccc(C#Cc2cncnc2Nc2ccc(OCc3cccc(F)c3)c(Cl)c2)n1 | 2.23 | 2.32 | 1.84 | 1.24 | 4.88 | -2.16 | -2.6 | 0.55 | 3.74 | 7.46 |
| Cc1nn(C)c2cc(N(C)c3ccnc(Nc4cccc(S(N)(=O)=O)c4)n3)ccc12 | 68.1 | 45.3 | 84.5 | 28.3 | 74.9 | 3.45 | 19.2 | 30.2 | 74.4 | -2.86 |
| COc1cc(C=NNc2ncnc3c2cnn3-c2ccccc2)ccc1O | 82.1 | 43.3 | 86.6 | 23.4 | 73.7 | 2.44 | 6.69 | 11.6 | 71.5 | -1.48 |
| Cc1nnc(-c2ccc(C)c(-c3ccc(C(=O)Nc4cccc(C#N)c4)cc3)c2)o1 | 2.58 | 1.18 | 3.76 | 3.64 | 5.81 | 3.61 | 2.36 | 4.17 | 6.56 | -4.6 |
| COc1cc2ncn(-c3cc(O[C@H](C)c4ccccc4Cl)c(C(N)=O)s3)c2cc1OC | 57.9 | 11.5 | 47.1 | 7.25 | 47.2 | 4.18 | 19 | 4.99 | 37.2 | -0.27 |
| CC1=C(C(=O)Nc2ccc3[nH]ncc3c2)C(c2ccc3ccccc3c2)CC(=O)N1 (stereo not given) | 22.1 | 4 | 5.47 | 2.85 | 7.38 | 2.78 | 7.11 | 3.07 | 8.71 | -2.62 |
| CC(C)=Cc1cccc2c1/C(=N/Nc1ccc(S(N)(=O)=O)cc1)C(=O)N2 | 18.2 | 4.12 | 21.9 | 2.44 | 12.7 | 2.57 | 10.4 | 3.09 | 14 | 1.02 |
| COC(=O)Nc1nc2cc(Oc3cccc(NC(=O)Nc4cc(C(F)(F)F)ccc4F)c3)ccc2[nH]1 | 12.6 | 5.16 | 19.8 | 0.82 | 24.6 | -1 | 0.13 | 4.08 | 41.3 | -0.41 |
| COc1ccc2cc(-c3c(-c4ccncc4)nc(-c4ccc([S+](C)[O-])cc4)n3C)ccc2c1 (stereo not given) | 12.1 | 1.26 | 4.12 | 2.44 | 8.87 | 1.63 | 3.57 | 2.63 | 9.3 | -6.33 |
| NS(=O)(=O)c1ccc(N/N=C2\C(=O)Nc3ccc(C(=O)NCCc4c[nH]cn4)cc32)cc1 | 11.6 | 3.56 | 12.1 | 5.35 | 15.3 | 3.67 | 12.9 | 4.29 | 9.57 | -2.52 |
| CNC(=O)c1cncc(/C=C/c2c(Cl)cccc2Cl)c1 | 4.22 | 12.5 | 54.5 | 8.37 | 40.5 | 6 | 9.12 | 7.46 | 35.7 | -6.04 |
| CCCN1CCC(Oc2cc(Nc3nc(Nc4cccc(F)c4C(N)=O)c4cc[nH]c4n3)c(OC)cc2Cl)CC1 | 1.37 | 1.12 | 3.82 | 4.76 | 10.1 | 55.7 | 78.2 | 4.89 | 12.3 | 5.22 |
| Cc1cc(O)cc(C)c1/C=C/c1cncc(-c2nn[nH]n2)c1 | 8.36 | 31.5 | 86.1 | 12.4 | 71.1 | -0.37 | 4.03 | 19.9 | 68.6 | -8.81 |
| Cc1cccc(-c2n[nH]cc2-c2ccc3ncccc3n2)n1 | 2.07 | 3.03 | 25.9 | 5.29 | 37.2 | 2.05 | 0.57 | 3.75 | 8 | -0.81 |
| O=C1NC(=O)C(N2CCc3ccccc32)=C1c1ccc(Cl)cc1 | 1.87 | 6.01 | 5.27 | 4.41 | 7.9 | 3.63 | 4.31 | 4.83 | 8.28 | -4.63 |
